Source: PubChem BioAssay (Tox21)
Records with an inconclusive call do not appear. The source made the active and inactive calls. Unless noted, the call rests on the fitted dose curve; in most records, active means well fitted curve in the direction sought with a large enough effect in the repeat runs; inconclusive means weak or mixed curves; inactive means no such curve, though single readings can be large; an effect the other way counts as inactive or inconclusive.

Assays:
[1] = qHTS assay to identify small molecule agonists of the estrogen receptor alpha (ER-alpha) signaling pathway in the presence of an antagonist - cell viability counter screen (AID 1259386);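 further: series mostly up to about 92 µM; cells exposed to compounds for 22 h at 37 °C before the viability read; nearly all actives have a fitted effect of over 30% in size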
In short: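 VM7Luc4E2, stripped-serum pre-culture 5 d; 24hr plating; +ICI-182,780 10.0nM final; cpds 15 conc, 22hr, 37C/5% CO2; CellTiter-Fluor added at 21hr, fluorescence 1hr later.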

[2] = molecular target: Progesterone receptor (Homo sapiens) (UniProt P06401); assay: qHTS assay to identify small molecule agonists of the progesterone receptor (PR) signaling pathway (AID 1346784; calls by dose curve; further: nearly all actives have a fitted effect of over 30% in size; further: potency means the concentration at half of the fitted maximal effect)
Progesterone receptor (Homo sapiens), sequence (P06401 whole entry, looked up): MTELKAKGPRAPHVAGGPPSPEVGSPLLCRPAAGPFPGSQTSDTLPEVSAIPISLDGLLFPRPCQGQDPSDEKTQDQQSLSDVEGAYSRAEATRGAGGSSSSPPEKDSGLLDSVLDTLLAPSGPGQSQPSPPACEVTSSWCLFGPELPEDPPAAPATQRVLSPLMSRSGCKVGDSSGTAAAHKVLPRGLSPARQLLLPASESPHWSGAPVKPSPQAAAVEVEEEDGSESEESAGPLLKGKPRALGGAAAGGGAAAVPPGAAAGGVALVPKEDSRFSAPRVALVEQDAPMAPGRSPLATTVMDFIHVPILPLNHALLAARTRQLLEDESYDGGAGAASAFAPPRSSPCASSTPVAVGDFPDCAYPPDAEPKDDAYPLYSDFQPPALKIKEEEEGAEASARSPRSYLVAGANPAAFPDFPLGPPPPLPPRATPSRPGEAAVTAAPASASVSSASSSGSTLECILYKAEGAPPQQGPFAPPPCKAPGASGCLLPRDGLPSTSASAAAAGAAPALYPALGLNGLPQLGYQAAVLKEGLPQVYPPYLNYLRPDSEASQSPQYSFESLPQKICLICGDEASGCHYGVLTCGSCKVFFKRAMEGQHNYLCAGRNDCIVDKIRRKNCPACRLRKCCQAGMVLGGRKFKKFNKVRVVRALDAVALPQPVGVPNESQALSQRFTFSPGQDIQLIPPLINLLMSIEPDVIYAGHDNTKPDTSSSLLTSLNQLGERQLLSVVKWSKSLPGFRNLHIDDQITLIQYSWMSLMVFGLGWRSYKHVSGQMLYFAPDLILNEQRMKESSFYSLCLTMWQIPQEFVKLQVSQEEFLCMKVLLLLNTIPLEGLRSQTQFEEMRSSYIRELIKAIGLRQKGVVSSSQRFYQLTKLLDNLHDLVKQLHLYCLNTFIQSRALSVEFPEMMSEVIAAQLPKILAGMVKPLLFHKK
In short: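 Seed PR-UAS-bla HEK 293T cells (2% charcoal-stripped FBS), incubate 6 hr at 37C; add compounds in DMSO, 16 hr at 37C; add LiveBLAzer B/G substrate, 2 hr RT; read fluorescence intensity.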

[3] = molecular target: Progesterone receptor (Homo sapiens) (UniProt P06401); assay: qHTS assay to identify small molecule antagonists of the progesterone receptor (PR) signaling pathway (AID 1346795; active means well fitted inhibition curve with a large enough effect in the signal ratio in the repeat runs, not every such curve was filed as active; the % refers to the signal ratio)
In short: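 Screening used a GripTite HEK293T line with PR-responsive UAS-beta-lactamase. Cells were challenged with compound in the presence of 1 nM R5020 final for 16 hr at 37C; B/G FRET substrate, 2 hr room temperature, fluorescence.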

[4] = qHTS assay to identify small molecule antagonists of the progesterone receptor (PR) signaling pathway - cell viability counter screen (AID 1346798); further: series mostly up to about 92 µM; nearly all actives have a fitted effect of over 50% in size
In short: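 Measures cytotoxicity in parallel with the PR antagonist reporter read: HEK293T PR-UAS-bla cells get compound and R5020 for 16 hr, and remaining viable cells are quantified by CellTiter-Glo luminescence.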

[5] = qHTS assay to identify small molecule agonists of the progesterone receptor (PR) signaling pathway - cell viability counter screen (AID 1346799; calls by dose curve; further: nearly all actives have a fitted effect of over 45% in size)
In short: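 Using the same plates as the PR reporter screen, HEK293T PR-UAS-bla cells received compounds for 16 hr at 37C and were then lysed with CellTiter-Glo; luminescence was read 30 min later at room temperature.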

[6] = qHTS assay to identify small molecule antagonists of the TGF-beta/Smad signaling pathway - cell viability counter screen (AID 1346824); further: nearly all actives have a fitted effect of over 50% in size
In short: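 SBE-bla HEK 293T cells were plated overnight at 37 C, then given compounds in DMSO plus TGF-beta1 (added as 0.25 ng/mL solution) for 5 hr. After the bla read, CellTiter-Glo was added to the same wells and luminescence read after 30 min at room temperature.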

[7] = qHTS assay to identify small molecule agonists of the TGF-beta/Smad signaling pathway - cell viability counter screen (AID 1346829); further: top concentration of the series differs between compounds; nearly all actives have a fitted effect of over 45% in size
In short: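 HEK 293T SBE-bla line, 5 hr compound exposure at 37 C, multiplexed CellTiter-Glo viability read by luminescence.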

[8] = Human pregnane X receptor (PXR) small molecule agonists, qHTS cell viability counter screen (AID 1346977); further: nearly all actives have a fitted effect of over 50% in size
In short: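 After a 5hr pre-incubation, PXR-Luc HepG2 cells received compounds plus positive control in DMSO and were kept 24hr at 37C. Cell viability was quantified by fluorescence from CellTiter-Fluor added for the final hour.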

[9] = Caspase-3/7 induction in HepG2 cells by small molecules, qHTS assay (AID 1346978); further: nearly all actives have a fitted effect of over 15% in size
In short: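 Wild-type HepG2 cells (2,000/well) were settled 5 h at 37 C, 5% CO2, then exposed to compounds in DMSO for 17 h. Caspase-3/7 activity was read by luminescence 30 min after adding Caspase-Glo 3/7 reagent at room temperature.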

[10] = Caspase-3/7 induction in CHO-K1 cells by small molecules, qHTS cell viability counter screen (AID 1346979); further: nearly all actives have a fitted effect of over 35% in size
In short: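 Multiplexed with Caspase-Glo 3/7 in CHO-K1 cells, this counter screen added CellTiter-Fluor after 16hr of compound exposure and recorded fluorescence 1hr later.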

[11] = Caspase-3/7 induction in CHO-K1 cells by small molecules, qHTS assay (AID 1346980); further: nearly all actives have a fitted effect of over 15% in size
In short: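 Wild-type cells were seeded at 1,500 per well and settled 5 hr at 37 C, 5% CO2, then exposed to DMSO-dissolved compounds for 17 hr. Caspase-Glo 3/7 reagent was added, and luminescence was read after 30min at room temperature.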

[12] = Caspase-3/7 induction in HepG2 cells by small molecules, qHTS cell viability counter screen (AID 1346981); further: series mostly up to about 92 µM; nearly all actives have a fitted effect of over 30% in size
In short: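 HepG2, WT, 2,000 cells/well; 5 hr pre-incubation 37 C/5% CO2; compound pin-transferred from DMSO; 16 hr exposure; CellTiter-Fluor, 1 hr; fluorescence read.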

[13] = molecular target: Nuclear receptor subfamily 1 group I member 2 (Homo sapiens) (UniProt O75469); assay: Human pregnane X receptor (PXR) small molecule agonists, qHTS assay (AID 1346982); further: nearly all actives have a fitted effect of over 35% in size; further: potency means the concentration at half of the fitted maximal effect
Nuclear receptor subfamily 1 group I member 2 (Homo sapiens), sequence (O75469 whole entry, looked up): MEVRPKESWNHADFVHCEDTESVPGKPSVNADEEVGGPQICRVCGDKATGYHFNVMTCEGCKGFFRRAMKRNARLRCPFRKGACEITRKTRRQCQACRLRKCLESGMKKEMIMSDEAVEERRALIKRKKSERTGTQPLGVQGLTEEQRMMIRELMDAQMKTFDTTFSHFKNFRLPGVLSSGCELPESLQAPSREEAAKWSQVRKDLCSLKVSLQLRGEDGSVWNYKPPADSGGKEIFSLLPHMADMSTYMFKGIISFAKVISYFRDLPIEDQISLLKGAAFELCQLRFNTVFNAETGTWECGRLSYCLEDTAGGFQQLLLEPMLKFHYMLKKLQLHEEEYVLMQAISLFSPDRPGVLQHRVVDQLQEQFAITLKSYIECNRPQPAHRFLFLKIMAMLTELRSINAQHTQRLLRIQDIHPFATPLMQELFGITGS
In short: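 Luciferase signal from ONE-Glo (30 min, room temperature) measured activation of hPXR-driven CYP3A4 reporter expression in PXR-Luc HepG2 cells treated with compounds for 24 hr at 37 C.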

[14] = molecular target: Acetylcholinesterase (Homo sapiens) (UniProt P22303); assay: Acetylcholinesterase (AChE) small molecule antagonists: colormetric cell-based qHTS assay (AID 1347395; calls by dose curve; further: nearly all actives have a fitted effect of over 30% in size; further: potency means the concentration at half of the fitted maximal effect)
Acetylcholinesterase (Homo sapiens), sequence (P22303 whole entry, looked up): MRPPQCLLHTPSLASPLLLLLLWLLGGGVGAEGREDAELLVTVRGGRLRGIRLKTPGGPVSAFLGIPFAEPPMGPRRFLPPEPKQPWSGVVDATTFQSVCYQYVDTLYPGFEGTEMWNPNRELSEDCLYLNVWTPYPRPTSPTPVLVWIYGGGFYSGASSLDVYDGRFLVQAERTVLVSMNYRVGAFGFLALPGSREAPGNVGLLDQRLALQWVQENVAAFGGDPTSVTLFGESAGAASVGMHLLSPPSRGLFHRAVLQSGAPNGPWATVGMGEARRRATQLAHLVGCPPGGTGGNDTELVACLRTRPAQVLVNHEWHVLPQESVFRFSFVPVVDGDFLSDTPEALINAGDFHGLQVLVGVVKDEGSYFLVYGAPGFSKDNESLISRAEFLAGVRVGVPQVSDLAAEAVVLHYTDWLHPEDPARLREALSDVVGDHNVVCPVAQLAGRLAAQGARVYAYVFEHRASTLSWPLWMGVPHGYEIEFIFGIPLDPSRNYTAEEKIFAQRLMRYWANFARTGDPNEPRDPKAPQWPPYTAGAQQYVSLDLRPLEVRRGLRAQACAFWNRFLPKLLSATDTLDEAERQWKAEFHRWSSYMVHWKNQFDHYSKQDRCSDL
In short: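 In this cell-based qHTS, attached SH-SY5Y cells were treated with test chemicals for 30 min, after which acetylthiocholine hydrolysis was followed by DTNB colour development over 90 min at 37 C.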

[15] = qHTS assay to identify small molecule agonists of the TGF-beta/Smad signaling pathway (AID 1346859; active means well fitted activation curve with a large enough effect in the signal ratio in the repeat runs, not every such curve was filed as active; the % refers to the signal ratio; further: series mostly up to about 77 µM)
In short: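 Beta-lactamase reporter activity downstream of Smad binding elements was measured in stably transfected HEK 293T cells; compounds were incubated for 5 hr, substrate for 2 hr at room temperature.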

[16] = molecular target: Thyrotropin-releasing hormone receptor (Homo sapiens) (UniProt P34981); assay: qHTS assay to identify small molecule antagonists of the thyrotropin-releasing hormone receptor (TRHR) signaling pathway (AID 1346877; active means well fitted inhibition curve with a large enough effect in the repeat runs, not every such curve was filed as active; further: series mostly up to about 51 µM)
Thyrotropin-releasing hormone receptor (Homo sapiens), sequence (P34981 whole entry, looked up): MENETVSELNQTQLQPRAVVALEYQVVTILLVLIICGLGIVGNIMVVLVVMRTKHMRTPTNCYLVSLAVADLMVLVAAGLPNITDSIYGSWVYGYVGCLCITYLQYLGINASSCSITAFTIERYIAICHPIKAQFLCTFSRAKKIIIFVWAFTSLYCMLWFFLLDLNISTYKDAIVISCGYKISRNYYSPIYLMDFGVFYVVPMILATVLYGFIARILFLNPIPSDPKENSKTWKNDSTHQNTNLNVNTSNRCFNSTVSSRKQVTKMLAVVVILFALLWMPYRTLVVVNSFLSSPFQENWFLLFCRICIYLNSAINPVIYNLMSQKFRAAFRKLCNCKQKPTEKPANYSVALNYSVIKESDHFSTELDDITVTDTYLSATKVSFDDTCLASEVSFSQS
In short: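 Intracellular calcium fluorescence, read kinetically every second over 3 min, reports TRH-evoked signalling in HEK293 cells carrying TRHR. Test compounds were added 5 min ahead of a 1 nM TRH challenge.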

[17] = molecular target: Thyrotropin-releasing hormone receptor (Homo sapiens) (UniProt P34981); assay: qHTS assay to identify small molecule agonists of the thyrotropin-releasing hormone receptor (TRHR) signaling pathway (AID 1346891; calls by dose curve;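 further: HEK293 cells expressing TRHR with calcium dye readout; series mostly up to about 58 µM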)
In short: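 Overnight-plated (18 h, 37 °C, 5% CO2) TRHR-Hek293 cells; 2 h calcium dye at 37 °C; compound in DMSO; 3-min kinetic fluorescence read.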

[18] = molecular target: Nuclear receptor subfamily 1 group I member 2 (Rattus norvegicus) (UniProt Q9R1A7); assay: Rat pregnane X receptor (rPXR) activation by small molecules, qHTS assay (AID 1346983); conditions: rPXR luciferase reporter cells, One-Glo luminescence, 24 h; hits give high values; further: nearly all actives have a fitted effect of over 20% in size
Nuclear receptor subfamily 1 group I member 2 (Rattus norvegicus), sequence (Q9R1A7 whole entry, looked up): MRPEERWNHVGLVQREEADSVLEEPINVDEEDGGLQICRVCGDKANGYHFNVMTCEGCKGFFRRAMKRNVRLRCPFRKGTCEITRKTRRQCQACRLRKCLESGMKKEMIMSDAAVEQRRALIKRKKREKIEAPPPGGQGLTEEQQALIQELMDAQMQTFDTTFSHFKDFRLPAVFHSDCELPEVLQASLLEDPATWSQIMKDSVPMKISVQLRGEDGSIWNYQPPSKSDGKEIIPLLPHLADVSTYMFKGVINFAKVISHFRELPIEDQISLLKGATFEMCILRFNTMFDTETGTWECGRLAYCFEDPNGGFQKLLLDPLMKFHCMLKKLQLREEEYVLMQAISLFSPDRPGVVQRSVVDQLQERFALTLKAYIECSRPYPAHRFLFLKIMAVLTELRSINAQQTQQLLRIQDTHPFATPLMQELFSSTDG
In short: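 Cell-based rPXR luciferase reporter assay, 2,000 cells per well, rested 5hr at 37 C before compound addition in DMSO, then 24 hr at 37 C. One-Glo reagent was added and luminescence read after 30 min at room temperature.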

[19] = molecular target: Nuclear receptor subfamily 1 group I member 2 (Homo sapiens) (UniProt O75469); assay: CYP3A4 induction through human pregnane X receptor (PXR) by small molecules, qHTS assay (AID 1346984); further: nearly all actives have a fitted effect of over 40% in size
In short: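 Luminescence readout: luciferase signal after One-Glo (30 min, room temperature), following 3 h at 37C with 3uM final Luciferin-IPA P450 substrate. Cells were DPX-2 (HepG2, PXR/CYP3A4-luc co-transfected) dosed for 24 h.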
On the % scale 0 is the no-effect control and ±100 the full control effect.

O=C1CCCCC1Cl (stereo unspecified)
inactive: Potency [1] | Potency [2] | Potency [3] | Potency [4] | Potency [5] | outcome [6] | Potency [7] | Potency [8] | outcome [9] | Potency [10] | outcome [11] | Potency [12] | Potency [13] | Potency [14]

CCN[C@@H](C)Cc1ccccc1
inactive: Potency [1] | Potency [2] | Potency [3] | Potency [5] | outcome [6] | Potency [7] | outcome [15] | Potency [16] | outcome [17] | Potency [8] | outcome [9] | Potency [10] | outcome [11] | Potency [12] | Potency [13] | Potency [14]

ClCCCCCCCl
inactive: Potency [1] | Potency [2] | Potency [3] | Potency [5] | outcome [6] | Potency [7] | outcome [15] | Potency [16] | outcome [17] | Potency [8] | outcome [9] | Potency [10] | outcome [11] | Potency [12] | Potency [13] | Potency [14]

Cc1cccc2sc3nncn3c12
inactive: Potency [1] | Potency [2] | Potency [3] | Potency [5] | outcome [6] | Potency [7] | outcome [15] | Potency [16] | outcome [17] | Potency [8] | outcome [9] | Potency [10] | outcome [11] | Potency [12]
active: Potency [13] 34.4 µM | Potency [14] 39.9 µM

CC(C)NCC(O)c1ccc([N+](=O)[O-])cc1 (stereo unspecified)
inactive: Potency [1] | Potency [2] | Potency [3] | Potency [5] | outcome [6] | Potency [7] | outcome [15] | Potency [16] | outcome [17] | Potency [8] | outcome [9] | Potency [10] | outcome [11] | Potency [12] | Potency [13] | Potency [14]

CCC1(c2ccccc2)CCC(=O)NC1=O (stereo unspecified)
inactive: Potency [1] | Potency [2] | Potency [3] | Potency [5] | outcome [6] | Potency [7] | outcome [15] | Potency [16] | outcome [17] | Potency [8] | outcome [9] | Potency [10] | outcome [11] | Potency [12] | Potency [13] | max activation [18] -0.631% | Potency [19] | Potency [14]

CN(C)CCN(C)C
active: Potency [2] 27.2 µM
inactive: Potency [1] | Potency [3] | Potency [4] | outcome [6] | Potency [7] | Potency [16] | outcome [17] | Potency [8] | outcome [9] | Potency [10] | Potency [12] | Potency [13] | Potency [14]

COC(=O)c1ccc(CBr)cc1
inactive: Potency [1] | Potency [2] | Potency [3] | Potency [5] | outcome [6] | Potency [7] | outcome [15] | Potency [16] | outcome [17] | Potency [8] | outcome [11] | Potency [12] | Potency [14]
active: Potency [13] 55.1 µM

CCCC[N+](=O)[O-]
inactive: Potency [1] | Potency [2] | Potency [3] | Potency [5] | outcome [6] | Potency [7] | outcome [15] | Potency [16] | outcome [17] | Potency [8] | outcome [9] | Potency [10] | outcome [11] | Potency [12] | Potency [13] | Potency [14]

O=CCCl
inactive: Potency [1] | Potency [2] | Potency [3] | Potency [4] | Potency [5] | Potency [7] | outcome [15] | Potency [16] | outcome [17] | Potency [8] | outcome [9] | Potency [10] | Potency [13] | Potency [14]

CCOc1cc(OP(=S)(OC)OC)nc(CC)n1
inactive: Potency [1] | Potency [2] | Potency [3] | Potency [4] | Potency [5] | outcome [6] | Potency [7] | Potency [16] | outcome [17] | Potency [8] | outcome [9] | Potency [10] | outcome [11] | Potency [13] | Potency [14]

CNC(=O)Oc1ccccc1C(C)C
inactive: Potency [1] | Potency [2] | Potency [3] | Potency [4] | Potency [5] | outcome [6] | Potency [7] | Potency [8] | outcome [9] | Potency [10] | outcome [11] | Potency [13]
active: Potency [14] 3.56 µM

O=P(O)(O)CN(CP(=O)(O)O)CP(=O)(O)O
inactive: Potency [1] | Potency [2] | Potency [3] | Potency [4] | Potency [5] | outcome [6] | Potency [7] | Potency [8] | outcome [9] | Potency [10] | outcome [11] | Potency [13] | Potency [14]

COc1ccc(C=O)cc1O
inactive: Potency [1] | Potency [2] | Potency [3] | Potency [5] | outcome [6] | Potency [7] | outcome [15] | Potency [16] | outcome [17] | Potency [8] | outcome [9] | Potency [10] | outcome [11] | Potency [12] | Potency [13] | Potency [14]
